# p53ts 39C tox = kills p53ts cells at the nonpermissive temperature. H1299-p53A138V viability at 39C, ATP luminescence, 24 h. Potency, µM (doses to about 46.1 µM), actives largely listed as cytotoxic. 130,000 tested, 1.5% active; further: nearly all actives have a fitted effect of over 55% in size
# 12-hLO inh = 12-hLO (ALOX12) enzyme inhibition. purified 12-hLO, xylenol orange hydroperoxide absorbance. Potency, µM (titrated, usually from 57.1 µM), usual class: inhibitors. 150,000 tested, 0.12% active; further: nearly all actives have a fitted effect of over 55% in size
# Target sequence (P18054 whole entry, looked up): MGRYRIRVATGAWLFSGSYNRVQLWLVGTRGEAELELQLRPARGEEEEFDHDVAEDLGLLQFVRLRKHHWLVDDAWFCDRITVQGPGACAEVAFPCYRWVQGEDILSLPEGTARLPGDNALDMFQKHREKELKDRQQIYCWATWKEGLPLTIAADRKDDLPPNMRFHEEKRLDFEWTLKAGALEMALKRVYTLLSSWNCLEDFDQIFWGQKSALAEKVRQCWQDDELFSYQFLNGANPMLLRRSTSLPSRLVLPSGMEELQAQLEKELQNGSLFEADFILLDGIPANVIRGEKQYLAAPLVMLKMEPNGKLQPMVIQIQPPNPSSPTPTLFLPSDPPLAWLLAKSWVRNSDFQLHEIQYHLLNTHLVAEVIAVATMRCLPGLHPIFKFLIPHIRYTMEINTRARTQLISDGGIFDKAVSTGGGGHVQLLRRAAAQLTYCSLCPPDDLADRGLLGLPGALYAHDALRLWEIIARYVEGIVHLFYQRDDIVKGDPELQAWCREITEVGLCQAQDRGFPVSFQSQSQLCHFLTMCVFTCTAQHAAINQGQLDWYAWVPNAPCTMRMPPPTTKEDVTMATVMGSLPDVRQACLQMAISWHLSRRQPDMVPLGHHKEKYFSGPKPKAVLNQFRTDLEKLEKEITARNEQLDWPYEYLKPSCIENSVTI
#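 Purified human 12hLO (150 nM final) was preincubated with compounds for 15 min at room temperature in 25 mM Hepes pH 7.0, 0.01% Triton X-100, then reacted with 40 uM arachidonic acid for 30 min. Hydroperoxide was detected with ferrous iron/xylenol orange.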
# p53ts 32C kill = p53ts cell cytotoxicity, permissive temperature; H1299-p53A138V at 32C, ATP luminescence viability, 24 h; Potency, µM (top dose mostly 46.1 µM), most hits filed as cytotoxic; 130,000 tested, 0.93% active; AID 924; further: nearly all actives have a fitted effect of over 55% in size
#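 Viability by ATPlite luminescence after 24 h compound treatment (up to 46 uM) at the permissive 32C. Cells are H1299 carrying p53 A138V. Scale runs from DMSO basal to 100 uM tamoxifen as full kill; AC50 from Hill fits.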
# HPGD block = blocks human HPGD enzyme activity; P15428; purified HPGD, NADH fluorescence kinetic, PGE2 substrate; Potency, µM, actives largely listed as inhibitors; 150,000 tested, 4.3% active; AID 894; active means well fitted inhibition curve with a large enough effect, not every such curve was filed as active; inconclusive means small, poorly fitted or top-dose-only effect, or another doubt; inactive means no such curve, though single readings can be large or run the other way
#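 NADH formation kinetics: reaction with 30 uM PGE2 and 1 mM NAD+ (final), 20 nM enzyme, Tris-HCl pH 8 with Tween 20, after 15 min compound preincubation at room temperature. Fluorescence change, last versus first of five reads.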
# Numbers stand for hits; – = inactive; ? = inconclusive; · = no result shown; [ ] = remark or other dose. Rows were chosen to be rich in hits. Some 4.4% of all compounds tested hit in one or more screens of this group. Unless noted, the call rests on the fitted dose curve; in most records, active means well fitted curve in the direction sought with a large enough effect; inconclusive means small, poorly fitted or top-dose-only effect, or another doubt; inactive means no such curve, though single readings can be large; an effect the other way counts as inactive or inconclusive.
SMILES,p53ts 39C tox,12-hLO inh,p53ts 32C kill,HPGD block
Cc1ccc(-n2ncc3c(NCC(C)C)ncnc32)c(C)c1,–,·,–,·
Cc1ccc2nc3sc(C(=O)N4CCOCC4)c(N)c3cc2c1,6.3µM,–,6.3µM,25µM
CCc1ccc(-c2cn3c(n2)sc2cc(C(=O)NCCC4=CCCCC4)ccc23)cc1,–,·,–,·
O=C(NCc1ccccc1Br)C1CCCN(C(=O)N2CCOc3ccccc32)C1 (stereo not drawn),–,·,–,·
CCN(CC)c1ccc(NC(=O)Nc2cccc(C(C)=O)c2)cc1,13µM,–,13µM,–
COc1ccc(CCNC(=S)Nc2ccccc2C)cc1,·,–,·,–
CCOc1ccccc1C(=O)N1CCOCC1,·,–,·,–
O=C(Nc1nnc(SCC(=O)N2CCCc3ccccc32)s1)c1ccc2ccccc2c1,3.2µM,–,·,?
O=C(Cc1cccs1)NCc1ccc(F)cc1,–,–,–,25µM
CCOC(=O)c1sc(=S)n(-c2ccccc2OC)c1N,–,–,–,?
CCCOC(=O)c1c(-c2ccc(C)cc2C)csc1NC(=O)C1C2CCC(O2)C1C(=O)O (stereo not drawn),·,–,·,22µM
Cc1ccc(S(=O)(=O)C2(C(=O)N3CCCCCC3)CC2)cc1,–,–,–,13µM
CCN1CCN(c2oc(-c3ccc(COc4ccc(C)cc4)o3)nc2C#N)CC1,–,·,–,·
Cc1ccc(C)c2[nH]c(=O)c(CCNC(=O)c3cc4ccccc4o3)cc12,–,–,–,–
COC(CNC(=O)c1ccc2c(c1)nc(C)n2-c1cccc(F)c1)OC,·,–,·,11µM
O=C(CCl)N1c2ccccc2OCC1c1ccccc1 (stereo not drawn),?,–,·,31.6µM
CCOc1ccc(C(=O)Nc2ccc3c(c2)CCCN3S(=O)(=O)c2ccc(C)cc2)cc1,–,·,–,·
CN1CCN(c2ncc3nc(-c4cc(F)cc(F)c4)c(=O)n(C4CC4)c3n2)CC1,?,·,–,·
O=C(O)c1ccc(CSc2nnc(SCc3ccccc3)s2)cc1,·,–,·,20µM
O=C(CSc1cn(CC(=O)N2CCCCC2)c2ccccc12)NCc1ccc(F)cc1,–,·,–,·
COc1ccccc1CNc1ccc(-c2nc(C)no2)cc1[N+](=O)[O-],–,·,–,·
CC(C)Cn1c(Br)nc2c1c(=O)n(CCC#N)c(=O)n2C,–,–,–,18µM
CN(C)CCCN1c2ccccc2Sc2ccc3ccccc3c21,–[9.22 µM],–[11.4 µM],–[9.22 µM],–
Cc1cccc2c1-c1sc(C(=O)NCc3ccc(Cl)cc3)cc1CO2,?,·,–,·
CC1(C)O[C@@H]2[C@@H](O1)C(c1ccccc1)(c1ccccc1)OP(=O)(O)OC2(c1ccccc1)c1ccccc1,·,·,·,–
SMILES,p53ts 39C tox,12-hLO inh,p53ts 32C kill,HPGD block
COc1cc(C(C)=O)ccc1Oc1ncnc2c1cnn2-c1ccc(F)cc1,–,–,·,16µM
Cc1cccc(OC(=O)c2cc(-c3ccc4c(c3)OCCO4)on2)c1,20µM,·,20µM,·
CC(=O)c1cccc(NC(=O)Cc2ccc3c(c2)CCCC3)c1,·,–,·,25µM
O=C(Cc1cccs1)Nc1nnc(SCC(=O)N2CCCCC2)s1,–,–,–,–
CC(NC(=O)c1ccc2c(c1)sc1nc(-c3ccccc3)cn12)C12CC3CC(CC(C3)C1)C2 (stereo not drawn),–,·,–,·
c1ccc(Cn2nnc3c(N4CCc5ccccc5C4)ncnc32)cc1,–,–,–,32µM
O=C(Nc1nc2c(s1)CCCC2)c1ccc(Br)s1,–,–,–,20µM
O=C(CN1C(=O)CCc2cc(S(=O)(=O)N3CCOCC3)ccc21)NCc1ccc(F)cc1,–,·,–,·
O=C(O)CCCC(=O)Nc1ccc(C(=O)N2CCCCC2)c(Cl)c1,–,–,–,0.45µM
CCCC(=O)Nc1ccc(C(=O)NNC(=O)c2ccccc2Br)cc1,·,–,·,28µM
COc1ccc(-c2nsc(SCC(=O)Nc3cc(C)on3)n2)cc1,–,–,–,25.1µM
COc1cccc(CNC(=O)CCn2nc(C)c3c(C)n(-c4ccccc4)nc3c2=O)c1,–,·,–,·
O=C(c1cc2ccccc2c(=O)o1)N1CCCCCC1,·,–,·,18µM
COc1cc(/C=N/NC(=O)c2cc(-c3ccccc3)n[nH]2)ccc1O,–,–,–,–
CC(=O)Nc1cccc(NC(=O)Nc2ccc(C(C)=O)cc2)c1,?,–,?,–
Cc1cccn2c(=O)c(C(=O)NCc3cccc(F)c3)cnc12,–,·,–,·
CCCCCCCCCC(=O)OCC(CO)OC(=O)CCCCCCCCC (stereo not drawn),·,–,·,–
N[C@H](Cc1cc(I)c(Oc2cc(I)c(O)c(I)c2)c(I)c1)C(=O)O,–,–,–,–
O=S(=O)(NCCc1csc2nc(-c3ccccc3)nn12)c1cccs1,–,·,–,·
CC(=O)CSc1ncnc2c1oc1ccccc12,–,–,–,–
CCOC(=O)c1c(N)sc(C(=O)N2CCCC2)c1C,–,–,–,?
Cc1nn(-c2cccc(C(F)(F)F)c2)c(Cl)c1/C=N/Nc1cccc(C(=O)O)c1,·,–,·,–
N#Cc1c(NC(=O)CN2CCN(C(=O)c3ccco3)CC2)sc2c1CCCCC2,–,–,–,8.91µM

# Bioassay records deposited in PubChem BioAssay by National Center for Advancing Translational Sciences (NCATS).
